Results reported in PubChem BioAssay.
Results filed as inconclusive are left out. The source made the active and inactive calls.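 How the source made its calls, unless noted: active means normalized viability below 100% at a tested concentration; inactive means the rest.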

What was measured:
[1] = viability loss in pontine glioma line – cell-based, SU-DIPG-XVII, MIPE5.0, CellTiter-Glo, qHTS, dose response (AID 1347060; cut-off not given, nearly all actives have AC50 up to about 26 µM;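 further: cells exposed to compound for 48 hours before viability readout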); conditions: CellTiter-Glo ATP luminescence
[2] = viability loss in pontine glioma line – cell-based, SU-DIPG-XIII, MIPE4.0, CellTiter-Glo, qHTS, dose response (AID 1347061; cut-off not given, nearly all actives have AC50 up to about 37 µM;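 further: cells exposed to compound for 48 hours before readout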); conditions: CellTiter-Glo ATP luminescence
[3] = viability loss in pontine glioma line – cell-based, JHH-DIPG-1, MIPE4.0, CellTiter-Glo, qHTS, dose response (AID 1347062; cut-off not given, nearly all actives have AC50 up to about 27 µM;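 further: cells exposed to compound for two days before readout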); conditions: JHH-DIPG-1 viability, CellTiter-Glo ATP luminescence
[4] = viability loss in pontine glioma line – cell-based, SU-DIPG-IV, MIPE4.0, CellTiter-Glo, qHTS, dose response (AID 1347063; cut-off not given, nearly all actives have AC50 up to about 30 µM;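 further: compound exposure lasted 48 hours before the viability readout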); conditions: CellTiter-Glo ATP luminescence
[5] = viability loss in pontine glioma line – cell-based, SU-DIPG-XIII, MIPE5.0, CellTiter-Glo, qHTS, dose response (AID 1347064; cut-off not given, nearly all actives have AC50 up to about 23 µM;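 further: cells exposed to compound for 48 hours before the viability read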); conditions: CellTiter-Glo ATP luminescence
[6] = viability loss in pontine glioma line – cell-based, SU-DIPG-XXV, MIPE5.0, CellTiter-Glo, qHTS, dose response (AID 1347065; cut-off not given, nearly all actives have AC50 up to about 26 µM;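 further: cells exposed to compound for 48 hours before ATP readout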); conditions: CellTiter-Glo ATP luminescence
[7] = growth inhibition of DIPG cells – cell-based, MIPE4.0 library, CellTiter-Glo luminescence, qHTS (AID 1347066; cut-off not given, nearly all actives have AC50 up to about 30 µM;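 further: cells exposed to compound for 48 hours before readout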); conditions: SU-DIPG-VI viability, CellTiter-Glo ATP luminescence
[8] = JHH-DIPG-1 glioma cell viability, MIPE5.0 library, CellTiter-Glo luminescence, qHTS (AID 1347067; cut-off not given, nearly all actives have AC50 up to about 26 µM;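 further: cells exposed to compound for 48 hours before readout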); conditions: JHH-DIPG-1 glioma viability, CellTiter-Glo ATP luminescence
[9] = growth inhibition of DIPG cells – cell-based, MIPE5.0 library, qHTS (AID 1347068; cut-off not given, nearly all actives have IC50 up to about 30 µM;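 further: cells exposed to compound for 48 hours before viability readout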); conditions: SU-DIPG-XXV viability
[10] = viability loss with induced miR-34 in A549 – imaging, A549 dox-inducible miR-34, nuclei and caspase counts, primary screen (AID 1347080;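 active means compounds whose cell count with miR-34 switched on is under 0.7 times the count with it off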); conditions: A549 miR-34 inducible, Hoechst nuclei count, 48 h
[11] = compounds altering HSF1 focus formation in cells – imaging, Selleck Cancer Library (AID 1347162; in the data active means plate-normalised HSF1 focus index below about 0.46); conditions: human cells, HSF1 nuclear foci imaging, at 10 µM; SSMD: measured here: HSF1 foci SSMD mean; cell count: measured here: cell number; plate-normalised HSF1 focus index: stronger effect = lower value
[12] = MELAS cybrid and Rieske KO viability enhancers – cell-based, MELAS cybrids, Rieske KO mouse fibroblasts, CellTiter-Glo, primary screen (AID 1508586;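 active means mean z-score across replicates of 1.96 or higher in either the MELAS or the Rieske mutant cell line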;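 further: z relative to plate mean and SD of compound and empty wells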); conditions: low glucose
[13] = drug combination growth inhibition, ovarian cancer – cell-based, oncology-focused library, rucaparib conditional, profiling panel (AID 1508598); conditions: patient-derived ovarian cancer cells, CellTiter-Glo viability, 144 h, stronger effect = lower value

Cc1ccc(C(=O)Nc2ccc(CN3CCN(C)CC3)c(C(F)(F)F)c2)cc1C#Cc1cnc2cccnn12
inactive: fold change ([10]; stronger effect = lower value, cell number ratio, induced over uninduced) 1.36 | plate-normalised HSF1 focus index [11] 1.09 | z-score ([12]; MELAS cybrid survival, CellTiter-Glo 48 h, stronger effect = higher value) 1.37 | viability ([13]; at 0.000305 µM, OCI-C5x cells, without rucaparib) 114% | viability ([13]; at 0.000305 µM, OCI-P5x cells, with rucaparib 20 µM, 100% = cells with rucaparib alone) 108% | viability ([13]; at 0.000305 µM, OCI-P5x cells, without rucaparib) 114% | viability ([13]; at 0.00122 µM, OCI-C5x cells, without rucaparib) 122% | viability ([13]; at 0.00122 µM, OCI-P5x cells, with rucaparib 20 µM, 100% = cells with rucaparib alone) 103% | viability ([13]; at 0.00122 µM, OCI-P5x cells, without rucaparib) 111% | viability ([13]; at 0.00488 µM, OCI-C5x cells, with rucaparib 10 µM, 100% = cells with rucaparib alone) 104% | viability ([13]; at 0.00488 µM, OCI-C5x cells, without rucaparib) 130% | viability ([13]; at 0.00488 µM, OCI-P5x cells, without rucaparib) 107% | viability ([13]; at 0.0195 µM, OCI-C5x cells, without rucaparib) 127% | viability ([13]; at 0.0195 µM, OCI-P5x cells, with rucaparib 20 µM, 100% = cells with rucaparib alone) 102% | viability ([13]; at 0.0781 µM, OCI-C5x cells, without rucaparib) 117% | viability ([13]; at 0.0781 µM, OCI-P5x cells, without rucaparib) 111% | viability ([13]; at 0.313 µM, OCI-C5x cells, without rucaparib) 118% | viability ([13]; at 1.25 µM, OCI-C5x cells, without rucaparib) 116%
1.05: fold change ([10]; measured here: relative caspase fold change +Dox/-Dox)
597: cell count ([10]; measured here: total cells without miR-34 induction)
1.5: SSMD [11]
7680: cell count [11]
active: AC50 [1] 590 nM | AC50 [2] 418 nM | AC50 [3] 6.62 µM | AC50 [4] 1.18 µM | AC50 [5] 661 nM | AC50 [6] 833 nM | AC50 [7] 8.33 µM | AC50 [8] 2.35 µM | IC50 [9] 2.95 µM | viability ([13]; at 0.000305 µM, OCI-C5x cells, with rucaparib 10 µM, 100% = cells with rucaparib alone) 94.7% | viability ([13]; at 0.00122 µM, OCI-C5x cells, with rucaparib 10 µM, 100% = cells with rucaparib alone) 98% | viability ([13]; at 0.00488 µM, OCI-P5x cells, with rucaparib 20 µM, 100% = cells with rucaparib alone) 97% | viability ([13]; at 0.0195 µM, OCI-C5x cells, with rucaparib 10 µM, 100% = cells with rucaparib alone) 95.2% | viability ([13]; at 0.0195 µM, OCI-P5x cells, without rucaparib) 89.9% | viability ([13]; at 0.0781 µM, OCI-C5x cells, with rucaparib 10 µM, 100% = cells with rucaparib alone) 94.7% | viability ([13]; at 0.0781 µM, OCI-P5x cells, with rucaparib 20 µM, 100% = cells with rucaparib alone) 88.1% | viability ([13]; at 0.313 µM, OCI-C5x cells, with rucaparib 10 µM, 100% = cells with rucaparib alone) 93.2% | viability ([13]; at 0.313 µM, OCI-P5x cells, with rucaparib 20 µM, 100% = cells with rucaparib alone) 44.4% | viability ([13]; at 0.313 µM, OCI-P5x cells, without rucaparib) 77.9% | viability ([13]; at 1.25 µM, OCI-C5x cells, with rucaparib 10 µM, 100% = cells with rucaparib alone) 58.9% | viability ([13]; at 1.25 µM, OCI-P5x cells, with rucaparib 20 µM, 100% = cells with rucaparib alone) 24.3% | viability ([13]; at 1.25 µM, OCI-P5x cells, without rucaparib) 28.1% | viability ([13]; at 5 µM, OCI-C5x cells, with rucaparib 10 µM, 100% = cells with rucaparib alone) 2.01% | viability ([13]; at 5 µM, OCI-C5x cells, without rucaparib) 3.5% | viability ([13]; at 5 µM, OCI-P5x cells, with rucaparib 20 µM, 100% = cells with rucaparib alone) 8.21% | viability ([13]; at 5 µM, OCI-P5x cells, without rucaparib) 6.01%
814: cell count ([10]; measured here: total cells with miR-34 induction, stronger effect = lower value)
-2.78: z-score ([12]; Rieske KO mouse fibroblast survival, CellTiter-Glo 72 h)
